Bioassay records (PubChem)
FMDV antiviral: High Throughput Screening for Foot and Mouth Disease Virus Antivirals; FMDV antiviral cell-based qHTS; Potency, µM (doses to about 57.9 µM), without a hit: at the highest dose activity change, negative = inhibition, actives largely listed as inhibitors; actives 1.2% (n = 410,000); AID 1159524, 2015; calls by dose curve; tested in HEK293T cells; also: read-out not given here; potency is read from the fitted curve at half-maximal effect; nearly all actives have a fitted effect of over 45% in size
Giardia FBPA inh: qHTS Assay for Inhibitors of Fructose-1,6-bisphosphate Aldolase from Giardia Lamblia. purified Giardia FBPA. Potency, µM (top dose mostly 59.6 µM), without a hit: at the top dose activity, negative = inhibition, usual class: inhibitors. actives 0.71% (n = 290,000). A8B2U2; also: potency is read from the fitted curve at half-maximal effect; nearly all actives have a fitted effect of over 55% in size
Target sequence (A8B2U2 whole entry, looked up): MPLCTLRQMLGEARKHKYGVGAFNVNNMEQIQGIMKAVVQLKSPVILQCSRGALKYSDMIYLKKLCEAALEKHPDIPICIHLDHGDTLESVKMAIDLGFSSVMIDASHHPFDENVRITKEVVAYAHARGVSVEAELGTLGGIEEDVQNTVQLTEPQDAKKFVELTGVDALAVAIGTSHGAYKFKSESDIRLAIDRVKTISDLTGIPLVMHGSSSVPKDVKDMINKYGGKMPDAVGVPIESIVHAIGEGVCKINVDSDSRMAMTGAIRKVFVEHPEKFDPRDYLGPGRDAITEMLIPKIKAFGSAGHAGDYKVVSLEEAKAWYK
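Giardia FBPA (40 nM reagent) was preincubated 10 min at RT with compound (up to 57.5 uM final), then substrate plus GAPDH/TPI/NAD/arsenate coupling system with diaphorase/resazurin was added; resorufin fluorescence (525/598 nm) was read after 20 min.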
Sm TGR block: qHTS Assay for the Inhibitors of Schistosoma Mansoni Peroxiredoxins; purified TGR, DTNB reduction, TNB absorbance 405 nm; Potency, µM (titrated, usually from 114 µM), for inactives: at the top dose activity change, negative = inhibition, hits mostly inhibitors; actives 3% (n = 360,000); AID 485364, 2010; Schistosoma mansoni thioredoxin glutathione reductase (TGR), Q962Y6; also: potency is read from the fitted curve at half-maximal effect; nearly all actives have a fitted effect of over 60% in size
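TGR 20 nM + NADPH 100 uM (dispensed conc.), cpd preinc 15 min RT; start with NADPH (500 uM addition) then DTNB (15 mM addition). Kinetic TNB absorbance, 405 nm filter. Four-parameter Hill fit across titration.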
HCMV inh: qHTS Assay for inhibitors of the human cytomegalovirus (HCMV); AID 1259415, 2018; HFF cells, HCMV-luciferase reporter, 72 h; hits give low values; actives 4.5% (n = 410,000); activity change, negative = inhibition, % at 57.5 µM; in the data active = activity change below about -60%; inconclusive = no clear call, values can overlap the other calls; inactive = above about -39%
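Screen run at 2 compound doses on HFFs infected with reporter HCMV, MOI 1 PFU/cell. Luciferase activity from cell lysates at 72 h post infection gave inhibition relative to buffer-only and Salinomycin wells.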
TbPYK inhibitor: qHTS of Trypanosoma Brucei Inhibitors. TbPYK enzyme, Kinase-Glo Plus ATP luminescence, 45 min. Potency, µM (top dose mostly 76.8 µM), without a hit: at the highest dose activity, negative = inhibition, hits mostly inhibitors. actives 0.12% (n = 410,000); also: potency is read from the fitted curve at half-maximal effect; nearly all actives have a fitted effect of over 50% in size
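Screened from lowest to highest concentration, compounds were pinned into TbPYK/substrate mixtures, and ADP (130 uM final) was added. Plates sat at room temperature for 45 min prior to Kinase-Glo Plus detection by luminescence.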
RE007 growth inh: qHTS Assay for Inhibitors of the HIV-1 protein Vpr | S. pombe RE007 Vpr strain, BacTiter-Glo ATP luminescence, 24 h | Potency, µM (doses to about 92.2 µM), for inactives: top-dose activity change, negative = less growth, usual class: inhibitors | actives 0.21% (n = 360,000) | AID 651644, 2012; active = well fitted falling curve with a large enough effect; inconclusive = small, poorly fitted or top-dose-only effect; inactive = no such curve, though single readings can be large or run the other way; also: potency is read from the fitted curve at half-maximal effect; nearly all actives have a fitted effect of over 50% in size
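Fission yeast strain RE007, carrying one chromosomally integrated HIV-1 vpr copy, was seeded at OD 0.01 in PMG+AL medium with 23 nL pinned compound. After 24 h at 30 °C and 99% humidity, viability was read by BacTiter-Glo luminescence.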
* marks the source's active call; other numbers are inactive results; ? = inconclusive; · = no result given. In the library only some 7.7% were active in any assay of this set; here they are far more common. Unless noted, calls follow the shape of the dose curve; as a rule, active = well fitted curve in the direction sought with a large enough effect; inconclusive = small, poorly fitted or top-dose-only effect, or another doubt; inactive = no such curve, though single readings can be large; an effect the other way counts as inactive or inconclusive. % is scaled to controls: 0 for no effect and ±100 for the full control effect.

SMILES	FMDV antiviral	Giardia FBPA inh	Sm TGR block	HCMV inh	TbPYK inhibitor	RE007 growth inh
COc1ccc(O)c(CN2CCCN(c3nc(C)c4cc(C)c(C)cc4n3)CC2)c1	5%	·	·	·	·	·
CC(CC(=O)Nc1ccc(Cl)c(S(=O)(=O)N2CCOCC2)c1)c1ccccc1 (configuration not stated)	?	·	15%	-82*	-4%	4%
CCN(CC)c1ccc(/C=N/NC(=O)c2cccc(S(=O)(=O)N3CCOCC3)c2)c(O)c1	?	2%	-23%	-75*	3%	8%
COc1ccc(S(=O)(=O)N2c3ccccc3OCC2c2ccccc2)cc1 (configuration not stated)	13µM*	4%	4%	?	-2%	3%
CCN1C(=O)N(CC)C(=O)C2(Cc3ccccc3N3CCN(c4ccccc4)CC32)C1=O (configuration not stated)	46%	-14%	45µM*	43	-1%	0%
COc1cccc(C(=O)Nc2ccc(Oc3cccc(C(F)(F)F)c3)nc2)c1	-23%	-13%	0%	-74*	1%	-25%
Cc1cc(/C=C2\SC(=S)N(C)C2=O)c(C)n1-c1ccc(O)cc1	0.89µM*	-19%	?	-97*	-3%	17%
Cc1ccc(NC(=O)Cn2nnc(-c3nc(-c4ccncc4)no3)c2N)cc1	-12%	·	-11%	4	0%	·
CCCC1CC(C)(c2csc(Nc3ccc(OCC)cc3)n2)OC1=O (configuration not stated)	-21%	1%	1%	-89*	-7%	1%
COc1ccc(Cn2c(C(=O)O)c(CNCc3ccco3)c3ccc(OC)cc32)cc1	-3%	·	-13%	-19	-1%	·
Cn1c(=O)c2c(c3ccccc31)OC(=O)CC2c1ccc(C(F)(F)F)cc1 (configuration not stated)	-21%	·	-3%	9	9%	·
O=C1CCC[C@H]2[C@@H](Cc3ccccc3)[C@@H](NS(=O)(=O)c3ccc([N+](=O)[O-])cc3)CC[C@]23CCCN13	·	·	·	-30	·	·
CCOc1ccc2c(c1)C(C)=CC(C)(C)N2S(=O)(=O)c1ccc(F)cc1	-23%	7%	8%	-33	-1%	-5%
CCc1ccc(C(=O)Nc2ccc(OC)c(S(=O)(=O)N3CCCCC3)c2)cc1	?	·	3%	-97*	0%	14%
O=c1cc(-c2ccc(F)cc2)oc2ccccc12	23%	·	·	15	-3%	-6%
CC[C@H](C)[C@H](NC(=O)[C@H](Cc1ccc(O)cc1)NC(=O)[C@@H](NC(=O)[C@H](CCCN=C(N)N)NC(=O)[C@@H](N)CC(=O)O)C(C)C)C(=O)N[C@@H](Cc1cnc[nH]1)C(=O)N1CCC[C@H]1C(=O)O	·	-4%	·	·	·	·
Cc1cc(O)cc(O)c1-c1onc(C(F)(F)F)c1-c1cscn1	?	4%	4%	-71*	-5%	-3%
Oc1c(CN2CCOCC2)cc(-c2ccccc2)cc1CN1CCOCC1	-8%	3%	6%	11	2%	5%
Nc1nc(-c2ccccn2)nc(N)c1Cc1c(F)cccc1Cl	3%	9%	18%	-96*	-2%	?
O=C(O)/C=C\C(=O)Nc1ccccc1C#Cc1ccc(Br)cc1	14%	-9%	45µM*	16	8%	45µM*
COC1OC(CO)C(OC2OC(C(=O)O)C(OC3OC(COS(=O)(=O)O)C(OC4OC(C(=O)O)C(OC5OC(CO)C(OC6OC(C(=O)O)C(OC7OC(COS(=O)(=O)O)C(OC8OC(C(=O)O)=C[C@H](O)C8OS(=O)(=O)O)C(O)C7NC(C)=O)[C@@H](O)C6O)C(O)C5NC(C)=O)[C@@H](O)C4O)C(O)C3NC(C)=O)[C@@H](O)C2O)C(O)C1NC(C)=O (some centres not stated)	·	-5%	·	·	-8%	·
Cc1ccc(NC(=O)C2Cc3ccccc3CN2C(=O)c2ccco2)cc1S(=O)(=O)N(C)C (configuration not stated)	-1%	3%	40µM*	-24	1%	-18%
